# Records with an inconclusive call do not appear. The source made the active and inactive calls. How the source made its calls, unless noted: active means hit-call score of the fitted dose curve at least 0.9, where 1 is the maximum; inconclusive means response in the unintended direction; inactive means score below 0.9.
# How the values were obtained:
# [1] = molecular target: human CYP1A2, CYP1A2 (gene 1544) (UniProt P05177); test: NVS_ADME_hCYP1A2: NovaScreen (NVS) CYP450-related Enzyme Activity (ADME) Assay for human CYP1A2 (AID 2283102);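 further: potency for inhibition since loss of fluorescence marks reduced CYP1A2 activity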
# human CYP1A2, CYP1A2 (gene 1544), sequence (P05177 whole entry, looked up): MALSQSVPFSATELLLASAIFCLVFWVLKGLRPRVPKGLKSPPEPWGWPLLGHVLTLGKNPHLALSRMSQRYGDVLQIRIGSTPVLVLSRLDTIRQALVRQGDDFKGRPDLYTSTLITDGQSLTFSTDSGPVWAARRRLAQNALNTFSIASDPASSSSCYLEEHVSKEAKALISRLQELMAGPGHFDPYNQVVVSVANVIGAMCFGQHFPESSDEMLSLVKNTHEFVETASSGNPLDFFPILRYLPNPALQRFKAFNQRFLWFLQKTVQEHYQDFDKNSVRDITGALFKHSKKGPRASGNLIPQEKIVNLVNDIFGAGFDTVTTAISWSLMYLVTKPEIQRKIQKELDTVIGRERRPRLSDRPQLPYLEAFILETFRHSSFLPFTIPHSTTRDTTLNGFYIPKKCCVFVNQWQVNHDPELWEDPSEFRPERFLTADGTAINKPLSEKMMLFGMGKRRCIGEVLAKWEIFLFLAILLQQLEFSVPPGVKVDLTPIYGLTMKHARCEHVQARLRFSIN
# In short: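 Enzyme activity of insect-cell-expressed human CYP1A2 measured by fluorescence 0.5 h after compound addition, relative to acetonitrile. Compounds first tested in duplicate at 10 uM, actives followed up in concentration series.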
# [2] = molecular target: human CYP2C9, CYP2C9 (gene 1559) (UniProt P11712); test: NVS_ADME_hCYP2C9: NovaScreen (NVS) CYP450-related Enzyme Activity (ADME) Assay for human CYP2C9 (AID 2283108)
# human CYP2C9, CYP2C9 (gene 1559), sequence (P11712 whole entry, looked up): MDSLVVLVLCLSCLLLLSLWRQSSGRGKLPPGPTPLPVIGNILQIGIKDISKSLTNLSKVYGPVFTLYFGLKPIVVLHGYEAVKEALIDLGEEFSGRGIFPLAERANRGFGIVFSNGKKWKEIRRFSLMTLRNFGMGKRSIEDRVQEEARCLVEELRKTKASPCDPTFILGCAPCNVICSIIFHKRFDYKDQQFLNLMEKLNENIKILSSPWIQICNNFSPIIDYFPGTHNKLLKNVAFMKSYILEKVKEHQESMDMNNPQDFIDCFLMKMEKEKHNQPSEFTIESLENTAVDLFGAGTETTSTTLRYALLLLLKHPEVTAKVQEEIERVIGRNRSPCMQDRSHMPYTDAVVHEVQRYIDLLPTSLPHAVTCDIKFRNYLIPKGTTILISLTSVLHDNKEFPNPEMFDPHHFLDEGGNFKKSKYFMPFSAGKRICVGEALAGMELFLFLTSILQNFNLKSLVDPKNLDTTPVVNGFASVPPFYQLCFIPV
# In short: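 Cell-free assay of recombinant human CYP2C9 produced in Sf9 cells, with enzyme activity read by fluorescence intensity 0.75 h after compound addition. Loss of signal versus an acetonitrile negative control indicates inhibition. Primary screen used 10 uM in duplicate; actives were retested in concentration series.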
# [3] = molecular target: Cytochrome P450 2C19 (Homo sapiens) (UniProt P33261); test: NVS_ADME_hCYP2C19: NovaScreen (NVS) CYP450-related Enzyme Activity (ADME) Assay for human CYP2C19 (AID 2283113);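 on AC50: potency for inhibition seen as loss of fluorescent signal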
# In short: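 Compounds first screened in duplicate at 10 uM, then confirmed in concentration series. Insect-cell-expressed human CYP2C19 turned over a fluorogenic substrate, and fluorescence was read after 1 h. Inhibition taken as signal loss relative to acetonitrile.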
# [4] = molecular target: human CYP1A1, CYP1A1 (gene 1543) (UniProt P04798); test: NVS_ADME_hCYP1A1: NovaScreen (NVS) CYP450-related Enzyme Activity (ADME) Assay for human CYP1A1 (AID 2283100)
# human CYP1A1, CYP1A1 (gene 1543), sequence (P04798 whole entry, looked up): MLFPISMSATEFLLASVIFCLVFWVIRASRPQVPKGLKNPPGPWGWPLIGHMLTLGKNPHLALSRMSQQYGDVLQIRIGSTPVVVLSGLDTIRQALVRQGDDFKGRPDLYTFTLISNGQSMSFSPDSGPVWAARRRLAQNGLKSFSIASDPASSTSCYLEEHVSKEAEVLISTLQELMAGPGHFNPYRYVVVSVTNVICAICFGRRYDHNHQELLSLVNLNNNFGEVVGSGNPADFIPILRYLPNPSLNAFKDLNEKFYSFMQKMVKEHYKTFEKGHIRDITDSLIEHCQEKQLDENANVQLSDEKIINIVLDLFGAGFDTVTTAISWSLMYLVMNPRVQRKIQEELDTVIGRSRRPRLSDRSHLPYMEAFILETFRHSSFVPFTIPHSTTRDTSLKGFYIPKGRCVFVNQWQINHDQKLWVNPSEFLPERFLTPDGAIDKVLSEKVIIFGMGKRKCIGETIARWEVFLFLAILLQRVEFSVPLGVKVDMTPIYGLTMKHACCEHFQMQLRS
# In short: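 Chemicals were first tested in duplicate at 10 uM, and those passing a 30% inhibition threshold were rerun as concentration series topping at 20 uM. Fluorescence read-out of recombinant enzyme turnover after 1 h, relative to acetonitrile.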
# [5] = molecular target: human CYP2B6, CYP2B6 (gene 1555) (UniProt P20813); test: NVS_ADME_hCYP2B6: NovaScreen (NVS) CYP450-related Enzyme Activity (ADME) Assay for human CYP2B6 (AID 2283101)
# human CYP2B6, CYP2B6 (gene 1555), sequence (P20813 whole entry, looked up): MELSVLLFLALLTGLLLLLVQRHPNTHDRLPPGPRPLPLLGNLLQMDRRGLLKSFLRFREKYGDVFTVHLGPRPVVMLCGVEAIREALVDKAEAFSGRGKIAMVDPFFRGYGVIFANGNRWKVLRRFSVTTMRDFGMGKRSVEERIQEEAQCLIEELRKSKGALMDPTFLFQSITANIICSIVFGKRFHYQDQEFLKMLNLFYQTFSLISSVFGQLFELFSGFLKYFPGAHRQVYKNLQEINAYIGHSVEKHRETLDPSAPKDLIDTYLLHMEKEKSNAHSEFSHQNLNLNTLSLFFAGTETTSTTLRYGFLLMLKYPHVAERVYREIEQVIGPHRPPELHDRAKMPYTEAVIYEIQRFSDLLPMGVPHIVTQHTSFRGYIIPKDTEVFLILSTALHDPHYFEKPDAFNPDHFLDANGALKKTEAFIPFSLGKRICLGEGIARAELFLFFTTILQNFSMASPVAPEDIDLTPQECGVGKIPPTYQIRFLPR
# In short: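 Recombinant protein, specific fluorescent substrate, read at 1 h post-dosing. Primary: single 10 uM, duplicate; follow-up: concentration series. Activity = signal loss vs acetonitrile baseline, with positive and negative controls on every plate.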
# [6] = molecular target: Cytochrome P450 3A4 (Homo sapiens) (UniProt P08684); test: NVS_ADME_hCYP3A4: NovaScreen (NVS) CYP450-related Enzyme Activity (ADME) Assay for human CYP3A4 (AID 2283110)
# Cytochrome P450 3A4 (Homo sapiens), sequence (P08684 whole entry, looked up): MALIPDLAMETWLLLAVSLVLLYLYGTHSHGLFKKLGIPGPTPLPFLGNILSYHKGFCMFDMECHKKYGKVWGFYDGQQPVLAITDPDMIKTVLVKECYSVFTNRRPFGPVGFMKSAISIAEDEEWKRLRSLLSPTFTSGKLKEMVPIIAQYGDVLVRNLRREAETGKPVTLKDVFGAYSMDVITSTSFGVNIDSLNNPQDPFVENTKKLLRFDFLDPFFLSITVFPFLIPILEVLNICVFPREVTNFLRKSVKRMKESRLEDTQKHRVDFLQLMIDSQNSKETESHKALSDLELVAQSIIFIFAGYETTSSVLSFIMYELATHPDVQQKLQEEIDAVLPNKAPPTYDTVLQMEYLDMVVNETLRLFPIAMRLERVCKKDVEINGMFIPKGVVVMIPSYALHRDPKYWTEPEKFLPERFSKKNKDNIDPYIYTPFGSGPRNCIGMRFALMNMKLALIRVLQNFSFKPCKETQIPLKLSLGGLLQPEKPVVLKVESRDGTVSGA
# In short: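 Activity is derived from decreased fluorescence intensity relative to acetonitrile, measured 0.33 hour after dosing insect-cell-expressed CYP3A4 in a cell-free format. Screening used 10 uM in duplicate before concentration-response follow-up.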
# [7] = molecular target: human CYP2D6, CYP2D6 (gene 1565) (UniProt P10635); test: NVS_ADME_hCYP2D6: NovaScreen (NVS) CYP450-related Enzyme Activity (ADME) Assay for human CYP2D6 (AID 2283107)
# human CYP2D6, CYP2D6 (gene 1565), sequence (P10635 whole entry, looked up): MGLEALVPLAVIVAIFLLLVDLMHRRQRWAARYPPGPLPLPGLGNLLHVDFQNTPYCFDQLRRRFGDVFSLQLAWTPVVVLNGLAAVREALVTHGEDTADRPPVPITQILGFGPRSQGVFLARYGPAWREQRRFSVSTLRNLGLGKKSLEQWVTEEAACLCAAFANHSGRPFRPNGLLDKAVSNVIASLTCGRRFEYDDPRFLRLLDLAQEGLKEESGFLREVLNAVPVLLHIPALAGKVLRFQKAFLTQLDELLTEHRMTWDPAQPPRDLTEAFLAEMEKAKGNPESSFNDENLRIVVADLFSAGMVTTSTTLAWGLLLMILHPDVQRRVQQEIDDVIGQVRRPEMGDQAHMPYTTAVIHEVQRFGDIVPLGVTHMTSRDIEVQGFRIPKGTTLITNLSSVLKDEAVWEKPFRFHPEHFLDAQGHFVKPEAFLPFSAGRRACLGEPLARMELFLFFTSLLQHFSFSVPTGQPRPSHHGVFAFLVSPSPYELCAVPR
# In short: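 Fluorescence readout of recombinant CYP2D6 (insect-cell derived) activity after 1 h incubation with test chemical. Acetonitrile served as baseline, loss-of-signal direction. Single-concentration duplicate screening at 10 uM preceded concentration-response retesting.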
# [8] = molecular target: human CYP2J2, CYP2J2 (gene 1573) (UniProt P51589); test: NVS_ADME_hCYP2J2: NovaScreen (NVS) CYP450-related Enzyme Activity (ADME) Assay for human CYP2J2 (AID 2283106)
# human CYP2J2, CYP2J2 (gene 1573), sequence (P51589 whole entry, looked up): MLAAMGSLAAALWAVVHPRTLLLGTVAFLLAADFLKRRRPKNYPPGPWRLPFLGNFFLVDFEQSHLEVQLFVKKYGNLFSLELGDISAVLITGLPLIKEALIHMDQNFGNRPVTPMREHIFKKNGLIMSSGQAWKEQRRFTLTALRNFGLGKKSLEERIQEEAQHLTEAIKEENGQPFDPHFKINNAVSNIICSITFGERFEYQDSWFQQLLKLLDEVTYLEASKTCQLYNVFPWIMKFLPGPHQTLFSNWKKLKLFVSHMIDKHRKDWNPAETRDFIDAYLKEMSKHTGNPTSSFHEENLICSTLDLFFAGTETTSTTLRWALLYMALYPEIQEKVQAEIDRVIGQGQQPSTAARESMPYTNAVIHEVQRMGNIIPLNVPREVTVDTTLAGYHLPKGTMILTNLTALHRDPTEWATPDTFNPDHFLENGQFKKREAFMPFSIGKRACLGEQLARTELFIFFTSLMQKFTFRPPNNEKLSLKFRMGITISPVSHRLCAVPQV
# In short: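 Chemicals were first tested at 10 uM in duplicate, and hits meeting criteria such as 30% inhibition were run in singleton concentration series with a 20 uM top concentration. Enzyme activity of recombinant CYP2J2 was measured by fluorescence after 1 h, relative to acetonitrile.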
# [9] = molecular target: human CYP4F12, CYP4F12 (gene 66002) (UniProt Q9HCS2); test: NVS_ADME_hCYP4F12: NovaScreen (NVS) CYP450-related Enzyme Activity (ADME) Assay for human CYP4F12 (AID 2283111)
# human CYP4F12, CYP4F12 (gene 66002), sequence (Q9HCS2 whole entry, looked up): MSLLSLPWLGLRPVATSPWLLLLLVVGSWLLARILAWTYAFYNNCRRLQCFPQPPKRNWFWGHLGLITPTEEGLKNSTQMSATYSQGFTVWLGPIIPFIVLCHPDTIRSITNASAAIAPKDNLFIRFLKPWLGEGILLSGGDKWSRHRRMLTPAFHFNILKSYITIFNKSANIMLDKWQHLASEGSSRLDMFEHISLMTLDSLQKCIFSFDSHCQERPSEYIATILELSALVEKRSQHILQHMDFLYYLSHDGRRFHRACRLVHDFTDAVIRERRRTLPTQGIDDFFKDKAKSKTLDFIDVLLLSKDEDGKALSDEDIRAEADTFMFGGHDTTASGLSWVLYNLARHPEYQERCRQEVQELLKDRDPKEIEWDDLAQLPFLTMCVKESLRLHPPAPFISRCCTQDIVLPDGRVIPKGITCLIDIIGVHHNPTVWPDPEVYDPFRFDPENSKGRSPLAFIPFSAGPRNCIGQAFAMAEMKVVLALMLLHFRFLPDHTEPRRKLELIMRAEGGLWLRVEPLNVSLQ
# In short: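 Recombinant enzyme with a fluorescent substrate, signal read at 0.5 h post-dose; activity loss analysed relative to acetonitrile. Compounds first run in duplicate at 10 uM, with follow-up concentration-response testing of actives.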
# [10] = molecular target: rat CYP2A1, Cyp2a1 (gene 24894) (UniProt P11711); test: NVS_ADME_rCYP2A1: NovaScreen (NVS) CYP450-related Enzyme Activity (ADME) Assay for rat CYP2A1 (AID 2283114; active means hit-call score of the fitted dose curve at least 0.9, where 1 is the maximum; inactive means score below 0.9)
# rat CYP2A1, Cyp2a1 (gene 24894), sequence (P11711 whole entry, looked up): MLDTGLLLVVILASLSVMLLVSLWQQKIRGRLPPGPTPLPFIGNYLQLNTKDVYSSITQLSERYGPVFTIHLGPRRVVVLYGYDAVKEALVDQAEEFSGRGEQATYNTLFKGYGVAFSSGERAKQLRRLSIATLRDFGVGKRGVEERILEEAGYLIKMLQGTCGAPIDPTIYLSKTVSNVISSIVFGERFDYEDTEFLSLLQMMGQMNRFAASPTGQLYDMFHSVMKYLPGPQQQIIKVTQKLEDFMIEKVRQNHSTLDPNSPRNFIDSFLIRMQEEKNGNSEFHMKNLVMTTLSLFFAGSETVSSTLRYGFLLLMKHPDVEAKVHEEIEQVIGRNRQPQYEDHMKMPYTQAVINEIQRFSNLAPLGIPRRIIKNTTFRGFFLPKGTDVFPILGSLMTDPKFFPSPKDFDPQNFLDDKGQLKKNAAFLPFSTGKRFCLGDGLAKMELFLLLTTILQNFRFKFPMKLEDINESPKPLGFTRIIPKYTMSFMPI
# In short: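 Cell-free fluorescence enzyme-activity read on recombinant rat CYP2A1, taken 0.75 h post-dosing. Compounds were screened in duplicate at 10 uM, then hits tested in concentration series (max 20 uM); inhibition scored relative to acetonitrile baseline.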
smiles,measurement,setting,value
c1ccc2c(c1)Nc1ccccc1S2,AC50,[1],1.45 µM (active)
same,AC50,[2],6.5 µM (active)
same,AC50,[3],6.45 µM (active)
CSC(C)(C)C=NO,outcome,[4],inactive
same,outcome,[5],inactive
same,outcome,[2],inactive
same,outcome,[6],inactive
same,outcome,[3],inactive
CC(C)Nc1ccc(Nc2ccccc2)cc1,outcome,[7],inactive
same,AC50,[2],2.66 µM (active)
same,AC50,[3],3.42 µM (active)
CCC(C)(C)c1ccc(O)cc1,AC50,[5],10 µM (active)
CCOP(=S)(OCC)SCn1nnc2ccccc2c1=O,AC50,[2],1.43 µM (active)
same,AC50,[3],3.57 µM (active)
CC1(C)CN=C(NN=C(/C=C/c2ccc(C(F)(F)F)cc2)/C=C/c2ccc(C(F)(F)F)cc2)NC1,outcome,[4],inactive
same,AC50,[1],12.9 µM (active)
same,AC50,[8],5.19 µM (active)
same,outcome,[6],inactive
O=[N+]([O-])c1ccccc1,outcome,[9],inactive
CO/N=C(/C(=O)OC)c1ccccc1COc1ccccc1C,AC50,[1],9.98 µM (active)
same,AC50,[2],6.5 µM (active)
same,AC50,[3],2.85 µM (active)
same,AC50,[10],4.24 µM (active)
Cc1ccc([N+](=O)[O-])cc1C,AC50,[3],2.77 µM (active)
CCOP(=S)(Oc1ccc([N+](=O)[O-])cc1)c1ccccc1 (stereo not given),AC50,[5],4.41 µM (active)
same,AC50,[1],5.08 µM (active)
same,AC50,[2],5.15 µM (active)
same,AC50,[6],3.84 µM (active)
same,AC50,[3],0.198 µM (active)
CC(Cc1ccc(OCC(=O)O)cc1)NCC(O)c1csc(C(F)(F)F)n1 (stereo not given),outcome,[3],inactive
CCC1(c2ccccc2)C(=O)N=C(O)NC1=O (stereo not given),outcome,[9],inactive
ClC1=C(Cl)C2(Cl)C3C(Cl)C(Cl)CC3C1(Cl)C2(Cl)Cl (stereo not given),AC50,[5],5.2 µM (active)
same,AC50,[3],6.11 µM (active)
CCCCOCCOP(=O)(OCCOCCCC)OCCOCCCC,outcome,[3],inactive
O=P(Oc1ccccc1)(Oc1ccccc1)Oc1ccccc1,AC50,[1],5.67 µM (active)
same,AC50,[3],0.872 µM (active)
CCOP(=S)(OCC)SCSCC,AC50,[4],4.19 µM (active)
same,AC50,[3],9.32 µM (active)
CCOC(=O)c1ccccc1C(=O)OCC,outcome,[6],inactive
C=CC(=O)OCC(CC)(COC(=O)C=C)COC(=O)C=C,AC50,[3],2.4 µM (active)
Cc1ccc2c(c1N)C(=O)c1ccccc1C2=O,AC50,[7],5 µM (active)
same,AC50,[2],0.0118 µM (active)
same,outcome,[6],inactive
same,AC50,[3],3.02 µM (active)
Nc1ccc2ccccc2c1,AC50,[5],1.45 µM (active)
same,AC50,[1],7.68 µM (active)
same,AC50,[3],2.58 µM (active)
O=P1(N(CCCl)CCCl)NCCCO1 (stereo not given),outcome,[9],inactive
CCCCCCCc1ccc(O)cc1,outcome,[3],inactive
O=P(OCC(Br)CBr)(OCC(Br)CBr)OCC(Br)CBr (stereo not given),AC50,[3],4.35 µM (active)
CCNc1nc(Cl)nc(NC(C)(C)C)n1,AC50,[3],6.82 µM (active)
O=S1(=O)OCC2C(CO1)C1(Cl)C(Cl)=C(Cl)C2(Cl)C1(Cl)Cl (stereo not given),AC50,[3],2.43 µM (active)
CCCCN(CCCC)SN(C)C(=O)Oc1cccc2c1OC(C)(C)C2,outcome,[4],inactive
same,AC50,[2],16.8 µM (active)
same,outcome,[3],inactive
